Bioassay records: PubChem, National Center for Advancing Translational Sciences (NCATS)
Only some compounds are listed: those with a hit (about 2.8% of all), similar ones and a draw of the others.
Pol beta inh – qHTS Assay for Inhibitors of DNA Polymerase Beta; P06746; Pol beta primer extension/strand displacement, fluorescence kinetic; Potency, µM (top dose mostly 114 µM), inactives show top-dose activity change, negative = inhibition, actives largely listed as inhibitors; 340,000 tested, 1.3% active; AID 485314, 2010; note: potency is the fitted concentration of half-maximal effect; % is set by controls: 0 for no effect and ±100 for the full control effect
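Human Pol beta at 10 nM; strand-displacement substrate 50 nM final. Compound exposure 15 min at room temperature before start, reaction 10 min at room temperature.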
WRN helicase inh-1 – qHTS for Inhibitors of WRN Helicase. Bifunctional 3'-5' exonuclease/ATP-dependent helicase WRN (Homo sapiens), Q14191. WRN helicase unwinding, fluorescent forked duplex, kinetic. Potency, µM (highest dose often 114 µM), for the others: top-dose activity change, negative = inhibition, most hits filed as inhibitors. 360,000 tested, 0.46% active; note: potency is the fitted concentration of half-maximal effect; % is set by controls: 0 for no effect and ±100 for the full control effect; nearly all actives have a fitted effect of over 55% in size
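Fluorescence dequenching readout, ex 525 nm/em 598 nm, kinetic mode: forked duplex DNA (100 nM final) with adjacent fluorophore and quencher unwound by WRN (20 nM final) with 2 mM ATP. Compound preincubation 15 min, room temperature.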
Pol iota inh – qHTS for Inhibitors of Polymerase Iota. DNA polymerase iota (Homo sapiens), Q9UNA4. Pol iota fluorescent replication assay, 10 min. Potency, µM (highest dose often 115 µM), without a hit: at the highest dose activity, negative = inhibition, most hits filed as inhibitors. 390,000 tested, 1% active; note: potency is the fitted concentration of half-maximal effect
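Pol iota at 10 nM preincubated 15 min with compounds at room temperature; reaction started with fluorescent substrate, 50 nM final. Fluorescence read kinetically at 0 and 10 min; buffer-only wells as negative control.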
POLK inh – qHTS for Inhibitors of Polymerase Kappa; Potency, µM (top dose mostly 107 µM), without a hit: top-dose activity, negative = inhibition, most hits filed as inhibitors; 400,000 tested, 0.53% active; DNA polymerase kappa (Homo sapiens), Q9UBT6; purified Pol kappa, fluorescent DNA synthesis assay, 10 min; note: potency is the fitted concentration of half-maximal effect; % is set by controls: 0 for no effect and ±100 for the full control effect
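First, compounds were pin-transferred onto 10 nM Pol kappa. After 15 min at room temperature, substrate was added to 50 nM final. Fluorescence was then measured kinetically at 0 and 10 min.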
Pol eta inh – qHTS for Inhibitors of Polymerase Eta. DNA polymerase eta (Homo sapiens), Q9Y253. recombinant Pol eta, fluorescent DNA replication assay. Potency, µM (doses to about 114 µM), without a hit: at the highest dose activity change, negative = inhibition, most hits filed as inhibitors. 390,000 tested, 1.2% active. AID 588591, 2011; note: potency is the fitted concentration of half-maximal effect; % is set by controls: 0 for no effect and ±100 for the full control effect
Target sequence (Q9Y253 whole entry, looked up): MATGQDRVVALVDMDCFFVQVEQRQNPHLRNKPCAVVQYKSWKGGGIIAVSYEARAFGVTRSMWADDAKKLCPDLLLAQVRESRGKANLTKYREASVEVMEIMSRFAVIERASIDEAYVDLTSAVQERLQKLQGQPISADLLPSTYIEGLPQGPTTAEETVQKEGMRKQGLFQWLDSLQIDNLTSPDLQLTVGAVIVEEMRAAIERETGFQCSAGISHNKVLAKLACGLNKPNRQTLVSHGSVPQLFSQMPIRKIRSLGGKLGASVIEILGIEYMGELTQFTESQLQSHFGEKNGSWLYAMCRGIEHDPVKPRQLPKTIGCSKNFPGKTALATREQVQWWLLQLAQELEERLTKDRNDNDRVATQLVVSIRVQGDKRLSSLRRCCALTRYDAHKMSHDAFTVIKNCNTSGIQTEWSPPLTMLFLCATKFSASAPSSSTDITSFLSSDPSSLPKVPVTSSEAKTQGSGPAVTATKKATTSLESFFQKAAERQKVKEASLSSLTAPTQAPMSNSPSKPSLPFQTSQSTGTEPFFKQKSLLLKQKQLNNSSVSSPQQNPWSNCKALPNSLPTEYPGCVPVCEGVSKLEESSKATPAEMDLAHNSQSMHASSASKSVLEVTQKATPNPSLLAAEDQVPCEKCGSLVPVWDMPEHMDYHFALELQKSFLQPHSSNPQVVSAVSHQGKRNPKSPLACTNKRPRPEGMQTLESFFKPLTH
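Pol eta at 10 nM preincubated with compounds 15 min at room temperature; reaction started with fluorescent substrate (50 nM final) and read kinetically at 0 and 10 min.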
PI5P4K alpha inh – qHTS for Inhibitors of phosphatidylinositol 5-phosphate 4-kinase (PI5P4K) | Phosphatidylinositol 5-phosphate 4-kinase type-2 alpha (Homo sapiens), P48426 | PI5P4Kalpha enzyme, ADP-Glo luminescence, 60 min; stronger effect = lower value | max response, % | 330,000 tested, 1.2% active; active = max response of -50% or lower; inconclusive = between -30% and -50%; inactive = -30% or higher; note: value at the top dose of about 77 µM; % is set by controls: 0 for no effect and ±100 for the full control effect
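Quantitative HTS of the MLSMR library against PI5P4Kalpha with substrate. ATP added last at 5 microM final; room temperature, 60 minutes. Remaining ATP depleted, ADP converted and read as luminescence.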
WRN helicase inh-2 – qHTS for Inhibitors of WRN Helicase: Confirmatory Assay for Cherry-picked Compounds; shares compounds with WRN helicase inh-1; WRN helicase DNA unwinding, fluorescence kinetic; Potency, µM (highest dose often 57.1 µM), for the others: top-dose activity, negative = inhibition, most hits filed as inhibitors; 610 tested, 63% active; AID 720497, 2013; note: potency is the fitted concentration of half-maximal effect; nearly all actives have a fitted effect of over 65% in size
TO displacement – qHTS for Inhibitors of WRN Helicase: Thiazole Orange DNA Binding Counterscreen | shares compounds with WRN helicase inh-1 | thiazole orange DNA binding displacement, fluorescence | Potency, µM (highest dose often 57.1 µM), for the others: at the top dose activity change, negative = inhibition, most hits filed as inhibitors | 610 tested, 10% active;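 note: drop in dye fluorescence marks compound binding to DNA; potency is the fitted concentration of half-maximal effect; % is set by controls: 0 for no effect and ±100 for the full control effect; nearly all actives have a fitted effect of over 60% in size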
BLM helicase inh – qHTS for Inhibitors of WRN Helicase: BLM Helicase Counterscreen for WRN Inhibitors | shares compounds with WRN helicase inh-1 | Recombinant BLM helicase DNA unwinding, red fluorescence | Potency, µM (titrated, usually from 57.1 µM), for inactives: at the highest dose activity change, negative = inhibition, usual class: inhibitors | 610 tested, 60% active; note: potency is the fitted concentration of half-maximal effect; nearly all actives have a fitted effect of over 60% in size
* = called active by the depositor; ? = inconclusive; · = no result given; [ ] = dose if it differs, or a comment. Unless noted, calls come from the whole dose curve; as a rule, active = well fitted curve in the direction sought with a large enough effect; inconclusive = small, poorly fitted or top-dose-only effect, or another doubt; inactive = no such curve, though single readings can be large; an effect the other way counts as inactive or inconclusive.

SMILES	Pol beta inh	WRN helicase inh-1	Pol iota inh	POLK inh	Pol eta inh	PI5P4K alpha inh	WRN helicase inh-2	TO displacement	BLM helicase inh
O=C1ON=C(c2ccc(Cl)cc2)/C1=C/c1ccc(O)cc1	4.6%	9.47µM*	60.4%	0.3%	?	?	21.5µM*	-2.9%	?
COn1c2c(c3c4no[n+]([O-])c4ccc31)CCCC2	-16.2%	77.2%	-1.7%	-9.2%	-7.6%	·	·	·	·
O=C1[C@H](Cc2ccccc2)NC/C=C\C[C@@H](c2ccco2)N1Cc1ccccc1	·	·	27.1%	-3.5%	·	·	·	·	·
O=C(NN1C(=O)/C(=C/c2ccc(O)cc2)SC1=S)c1cccc(O)c1	-15.5%	-8.3%[11.6 µM]	?	-26.0%	2.9%	-0.3	·	·	·
Cc1ccc(C)c(N2CCN(C(=O)CCC(=O)Nc3nnc(C(F)(F)F)s3)CC2)c1	-4.5%	3.6%	6.9%	-2.8%	-28.5%	0.9	·	·	·
CCc1ccc2c(c1)C(NC(C)=O)C(=O)N2CCN1CCOCC1 (stereo not drawn)	8.3%	44.7µM*	2.24µM*	-4.9%	?	1.8	?	-5.4%	19.2µM*
CCOC(=O)C1=C(C)N=c2sc(=Cc3cc(Cl)c(OCC(=O)O)c(Cl)c3)c(=O)n2C1c1cccc(OC)c1 (stereo not drawn)	·	79.4µM*	·	·	·	-74.0*	30.4µM*	20.5%	?
Cc1ccc(C(=O)NN2C(=O)c3ccc(S(=O)(=O)c4ccc(C(=O)O)cc4)cc3C2=O)cc1	?	-20.9%	86.8%	-11.7%	-17.7%	-13.3	·	·	·
CC(C)C[C@@H](CN)NC(=O)c1nc[nH]c1C(=O)N[C@@H](CC(=O)O)C(=O)CNC[C@H](C)NC(=O)c1nc[nH]c1C(=O)N[C@@H](CC(=O)O)C(=O)O	·	-4.9%	?	11.2%	-6.6%	-4.2	·	·	·
COc1cccc(/C=C(\C#N)c2nc3ccc(C)cc3[nH]2)c1OCC(=O)O	-3.3%	?	44.2%	-15.0%	-4.1%	-1.5	6.81µM*	-16.2%	-20.9%
Oc1ccc(/C=C/c2nc(-c3ccccc3O)n(-c3ccccc3)n2)c(O)c1	3.3%	·	?	-21.2%	-19.8%	·	·	·	·
COc1cc(/C=N/N=C2/SCC(=O)N2c2ccc(O)cc2)ccc1O	0.8%	79.4µM*	81.3%	-8.2%	-1.9%	-50.1*	-7.9%	31.7%	-13.9%
COC(=O)C(CC(=O)c1ccc(Br)cc1)n1ccnc1 (stereo not drawn)	-0.7%	·	1.2%	-0.8%	·	·	-15.4%	-11.3%	?
CCOC(=O)C1Nc2ccc(C)cc2C2C=CCC12 (stereo not drawn)	·	-7.4%	?	-21.8%	-11.3%	?	·	·	·
Cc1cc(C(=O)COc2ccccc2C(N)=O)c(C)n1C	3.7%	5.7%	182.3%	-5.8%	-10.7%	-6.9	·	·	·
Cc1cccc(NC(=O)c2ccc(S(=O)(=O)N3CC(C)OC(C)C3)cc2)n1 (stereo not drawn)	·	5.8%	19.6%	-5.2%	-16.3%	-4.2	·	·	·
CC(=O)N1N=C(c2ccc(C)cc2)OC1c1ccc(Br)cc1 (stereo not drawn)	5.0%	-6.7%[57.1 µM]	62.2%	-14.6%	-5.3%	5.8	·	·	·
CCc1nnc(NS(=O)(=O)c2ccc(N/C=C\C(=O)c3cccc4ccccc34)cc2)s1	-18.5%	26.7µM*	-15.3%	-7.1%	44.7µM*	-24.5	24.1µM*	-20.6%	27.1µM*
COc1ccc(-n2c(O)c(/C=N/NS(=O)(=O)c3ccc(C)cc3)c3ccccc3c2=O)cc1OC	?	39.8µM*	39.8µM*	-18.2%	-16.1%	-14.4	-23.1%	175.2%	?
COc1cc(/C=N/NC(=O)c2ccccc2)ccc1O	-3.5%	-2.2%	3.0%	-20.0%	7.6%	1.2	·	·	·
O=C(Nc1ccc(S(=O)(=O)Nc2nccs2)cc1)c1ccc(F)cc1	-13.7%	-5.6%	106.1%	-10.1%	-15.7%	5.1	·	·	·
COc1ccc(C(c2c(C)[nH]n(C(N)=S)c2=O)C(C#N)C#N)cc1 (stereo not drawn)	-7.2%	-14.9%[57.1 µM]	?	5.4%	-11.0%	-1.5	·	·	·
O=C(O)CN1C(=O)/C(=C/C=C/c2ccccc2)SC1=S	-22.6%	-1.2%	?	-38.6%	-22.2%	-2.2	·	·	·
Cc1ccsc1C(=O)OCC(=O)NC1CCCCC1C (stereo not drawn)	·	3.3%	24.4%	-3.7%	-16.5%	10.2	·	·	·
CCN(CC)CCNC(=O)c1ccc(-c2nc(CS(=O)(=O)c3ccc(C)cc3)c(C)o2)cc1	7.2%	·	17.8%	-2.6%	-15.0%	·	·	·	·
SMILES	Pol beta inh	WRN helicase inh-1	Pol iota inh	POLK inh	Pol eta inh	PI5P4K alpha inh	WRN helicase inh-2	TO displacement	BLM helicase inh
COc1cc(Cl)c(C)cc1NC(=O)COC(=O)CCc1nc2ccccc2c(=O)[nH]1	·	?	?	-13.7%	7.7%	-7.5	·	·	·
CCOC(=O)C1=C(C)N=c2sc(=Cc3ccc(OCC(=O)O)cc3)c(=O)n2C1c1ccc(Cl)cc1 (stereo not drawn)	·	?	·	·	·	?	7.64µM*	357.0%	3.41µM*
COc1cc(NC(=O)c2cc(C3CC3)nc3c2c(C)nn3-c2ccc(C)cc2)cc(OC)c1	26.1%	·	-14.2%	-7.2%	·	·	·	·	·
COc1ccc(-c2csc(NC(=S)NC(=O)c3cccs3)n2)cc1OC	?	?	?	-11.4%	20µM*	-67.3*	?	?	?
CC(C)(C)N(Cc1ccc2c(c1)OCO2)C(=O)/C=C\S(=O)c1ccccc1 (stereo not drawn)	·	?	-9.0%	-5.3%	-10.8%	-0.7	12.1µM*	-12.5%	24.1µM*
O=C(/C=C\c1ccco1)Nc1nc(-c2ccc3ccccc3c2)cs1	11.9%[57.1 µM]	?	-2.1%	-14.7%	-8.8%	4.5	·	·	·
CCN(CC)Cc1cc(Nc2c3ccccc3nc3c4ccccc4n(C)c23)cc(CN(CC)CC)c1O	·	?	?	?	?	-18.2	17.1µM*	38.3µM*	-19.4%
